Measurements as given in PubChem BioAssay AID624202 (National Center for Advancing Translational Sciences (NCATS), 2012).
Out of some 380,000 compounds screened, about 4,000 (1.1%) were called active. Inconclusive results (about 3%) are left out. The call rests on the fitted dose curve; in most records, active means well fitted activation curve with a large enough effect; inconclusive means small, poorly fitted or top-dose-only effect; inactive means no such curve, though single readings can be large or run the other way. Shown is part of a subset that was picked to be rich in actives.

Test: qHTS Assay to Identify Small Molecule Activators of BRCA1 Expression; further: nearly all actives have a fitted effect of over 80% in size
Settings: MCF7-BRCA1-FFLuc reporter, luminescence, 48 h; series mostly up to 46.1 µM
How it was run: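 MCF7-BRCA1-FFLuc cells, 2000/well in phenol-red-free MEM, attached 2 h then treated 48 h at 37 C. Luciferase luminescence read 15 min after reagent; normalized to genistein maximum activation (10microM) and DMSO, concentration-response fitted.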
Potency means the concentration at half of the fitted maximal effect.

Potency, active:
Cc1ccc(/C=N/NC(=O)CSc2nc3ccccc3o2)cc1 11.2 µM
COc1ccc(C2=Nc3cc(C)ccc3OC2)cc1 11.2 µM
O=C(O)c1ccccc1CSc1nc2ccccc2s1 5.62 µM
CCCNC(=O)c1c(Cl)cnn1-c1ccc(C)cc1 10 µM
N/C(=N\OC(=O)CCC1CCCCC1)c1ccccn1 7.94 µM
COc1cc(CN2CCC(C(N)=O)CC2)ccc1OCc1ccccc1 11.2 µM
N#Cc1ccccc1NC(=O)c1ccc2c(c1)OCO2 3.16 µM
O=C(Nc1ccccc1C(F)(F)F)c1cc(-c2ccc(O)cc2)on1 11.2 µM
Cn1cccc1C(=O)OCC(=O)c1ccc(Br)s1 8.91 µM
CC(C)CNC(=O)C(=O)Nc1ccc(N(C)C)cc1 2.24 µM
Cc1nn2cc(-c3ccc(Cl)cc3)cnc2c1Br 8.91 µM
S=C(Nc1cccc(Cl)c1)Nc1ccc2c(c1)OCCO2 11.2 µM
C/C(=N\NC(=O)c1ccc2ccccc2c1)c1cccnc1 10 µM
Cc1ccc(O)c(NC(=O)c2cc(-c3ccco3)on2)c1 5.62 µM
COc1ccc(C(=O)Nc2ccc(F)cc2F)cc1 6.31 µM
O=C(NCCCc1ccccc1)c1cc(COc2c(F)cccc2F)on1 12.6 µM
COCC1CCCCN1C(=O)c1cc(COc2ccc(C)c(C)c2)on1 (stereo unspecified) 11.2 µM
OC(COc1ccc2ccccc2c1)CN1CCOCC1 (stereo unspecified) 11.2 µM
CSc1ccc(/C=C/C(=O)NC23CC4CC(CC(C4)C2)C3)cc1 11.2 µM

Potency, inactive:
COc1ccc2nc(N3CCN(C(=O)c4ccc([N+](=O)[O-])o4)CC3)sc2c1
O=C(Cn1c(=O)n(-c2ccc(F)cc2)c(=O)c2sc3ccccc3c21)NC1CCCC1
COc1ccccc1C(=O)Nn1cnnc1
COC(=O)C1=C(c2ccccc2)c2ccccc2S(=O)(=O)N1CC(=O)Nc1ccccc1C(F)(F)F
Cc1cccc(N2CCN(c3ccc(C(=O)O)cc3NC(=O)c3ccccc3F)CC2C)c1 (stereo unspecified)
C/C(=C/c1ccccc1)C(=O)N1CCN(c2ccccc2)CC1
CCCCCn1c(=O)[nH]c2cc(C(=O)NCCN(C)CCCC)ccc2c1=O
CCOC(=O)c1oc2ccc(S(=O)(=O)n3nc(-c4ccccc4OC)cc3N)cc2c1C
COc1ccc(-c2cc(-c3ccc(F)cc3)nc3c2COc2ccccc2-3)cc1
Cc1cc2oc3ccc(NCCC4CCCN4C)cc3c(=O)c2cc1C (stereo unspecified)
COc1cc(CN(C(=O)c2ccccc2Br)c2ccccn2)cc(OC)c1OC
CCn1c(CNC(=O)C23CC4CC(CC(C4)C2)C3)nnc1SCC(=O)Nc1ccc(OC)cc1
CN1CCC[C@@H]1CCO[C@](C)(c1ccccc1)c1ccc(Cl)cc1
CCCCNC(=O)c1ccc2c(c1)NC(=O)C(C(C)C)N2 (stereo unspecified)
Cc1ccc(-c2nnc3ccc(SCC(N)=O)nn23)cc1
Cc1cccc(-c2noc(CCC(=O)NC3CCCC3)n2)c1
COc1ccc(N(CC(=O)NCCc2ccc(Cl)cc2)S(=O)(=O)c2c(C)nn(C)c2C)cc1
Nc1ccc(/C=C/c2ccnc3ccccc23)c([N+](=O)[O-])c1
O=C(COC(=O)c1ccccc1OCCOc1ccccc1)Nc1cccc(Br)c1
Cc1ccc(C)c(N2CCN(C(=O)CCc3nc(-c4cccc(C(F)(F)F)c4)no3)CC2)c1
COCc1nc2ccccc2n1Cc1ccccc1Br
CN(C)Cc1c(O)ccc2c(=O)c(-c3ccccc3Cl)coc12
Cc1sc2ncnc(N3CCC(C(=O)Nc4nc5ccc(Cl)cc5s4)CC3)c2c1C
CN(C(=N)N)c1ccc(/C=C2\C=Cc3ccccc32)cc1
Cc1ccc(-n2c(=O)c3cccnc3n2CC(=O)NCc2ccc(F)cc2)cc1C
CCC(C)N(c1ccc(/C=C/c2ccnc3ccccc23)cc1)C(C)CC (stereo unspecified)
Cc1cc(Cl)ccc1OCCCC(=O)NCc1ccccn1
O=C(CN1CCCCCC1)Nc1ccc(Cl)cc1F
COc1ccccc1N1CCN(C(=O)C2CCN(S(=O)(=O)c3c(C)noc3/C=C/c3ccc(C)cc3)CC2)CC1
CCCCOC(=O)CSc1ncnc2sc3c(c12)CCC(C)C3 (stereo unspecified)
Cc1cc(C)cc(NC(=O)Cn2c(=O)c3ccccc3n3nncc23)c1
C=CCNC(=O)c1ccccc1SCc1c(C)noc1C
O=C(Nc1ccc([N+](=O)[O-])cc1)c1cnn2c1NC(=C1CC1)C=C2C(F)F
O=C(Cn1c(=O)n(Cc2cccs2)c(=O)c2cccnc21)Nc1ccc(F)cc1
O=C(O)CCC(=O)Nc1ccc(N2CCOCC2)cc1
Fc1ccc(COc2cccc(-c3n[nH]c(=S)o3)c2)cc1
COc1ccccc1N1CCN(c2ncnc3onc(-c4ccc(F)cc4)c23)CC1
COc1ccc(-n2nnc(-c3nsc(NC(=O)c4ccc(C)c(C)c4)n3)c2C)cc1Cl
CCn1cc2nc(SCc3cccc(F)c3)n(CCc3ccccc3)c(=O)c2n1
COc1ccc(-c2nc(=N)sn2-c2ccccc2)cc1
CSc1ccccc1NC(=O)c1cc(C2CC2)on1
CC1=C(C(=O)OCc2ccc(C)cc2)C(c2ccccc2Cl)CC(=O)N1 (stereo unspecified)
O=C1COc2ccc(-c3csc(-c4ccc(Cl)cc4)n3)cc2N1
COc1ccc(N2C(=O)CSC23C(=O)N(Cc2cccc(F)c2)c2ccccc23)cc1Cl (stereo unspecified)
Cc1ccc(NC(=S)NC(NC(=O)Cc2cccc3ccccc23)C(Cl)(Cl)Cl)cc1 (stereo unspecified)
Cc1cc(C)cc(NC(=O)NC2CCCCCCC2)c1
Cc1ccc(C=O)cc1Cl
CCC(CC)c1nnc(NC(=O)C2CCN(C(=O)c3ccco3)CC2)s1
Cc1ccc(OCc2cc(C(=O)N(C)CCn3ccnc3C)no2)cc1C
CCOc1ccc(CCNC(=O)c2csc3c2CCCCC3)cc1
COc1cc(-c2nnc(NC(=O)C3=COCCO3)o2)cc(OC)c1OC
C=C1C=C(C)n2ncc(C(=O)Nc3ccccc3O)c2N1
Cc1[nH]c2ccccc2c1C(=O)C(=O)N(C)c1ccccc1
Cc1cc(Nc2cccc(C(F)(F)F)c2)nc2ccc(NC(=O)c3ccc(=O)[nH]c3)cc12
COc1ccc(CCNC(=O)CCc2c(C)nc3c(c(C)nn3-c3ccc(C)c(C)c3)c2C)c(OC)c1OC
COc1cccc(CNC(=O)c2ccc3c(Cl)c4c(nc3c2)CCCC4)c1
COc1cc(OC)c(OC)cc1/C=C1\C=Cc2ccccc21
Cc1ccc(-c2nn3c(=O)cc(CN4CCN(S(=O)(=O)c5ccc(Cl)cc5)CC4)nc3s2)cc1
COc1ccc(C(=O)OCC(=O)c2ccc(Cl)s2)c(OC)c1OC
O=C(CSc1nc2ccccc2o1)N/N=C/c1ccccc1C(=O)O
Cc1cccc(NC(=O)N2CCN(C)c3ncccc32)c1C
O=C(CCC(=O)c1cccs1)NC1CCCCCC1
CCCN1CN=C(NS(=O)(=O)c2ccc(NC(C)=O)cc2)NC1
COc1cccc(C(=O)c2sc3nc(-c4ccccc4)cc(C(F)(F)F)c3c2N)c1
Nc1ncnc2nnsc12
COc1cccc(NC(=O)CN(C)C(C)C(=O)Nc2ccc(C#N)cc2)c1 (stereo unspecified)
Cn1cccc1C(=O)OCC(=O)NCCc1ccccc1
O=C(CSc1nc2ccccc2o1)N1CCN(c2ccccc2)CC1
CCCCNC(=O)Cn1c(SCc2cccc(Cl)c2)nc2ccncc21
CCOC(=O)c1sc(N)c(C#N)c1COC(=O)C1=COCCO1
COc1ccc(-c2cc(-c3ccccc3)nc3c2COc2ccc(Cl)cc2-3)cc1
Cc1ccc(S(=O)(=O)N2CCN(c3nc(-n4cnc5ccccc54)nc4ccccc34)CC2)cc1
CC1(C)C=Cc2c(ccc(C(=O)/C=C/c3ccccc3)c2O)O1
Cc1[nH]c2ccccc2c1C(c1ccccc1)c1cccs1 (stereo unspecified)
CCCN(CCC)C(=O)C(Cc1ccccc1)NS(=O)(=O)c1ccc2c(c1)c(=O)n(C)c(=O)n2C (stereo unspecified)
COc1cc(OC)cc(C(=O)Nc2c(C(=O)Nc3ccc(F)cc3)oc3ccccc23)c1
COc1ccc(Nc2ncc(C(=O)N3CCN(c4ccccc4OC)CC3)c3ccccc23)cc1
COc1ccc(-n2c(SCC(N)=O)nc3c(oc4ccccc43)c2=O)cc1
COc1ccc(-c2nc3ccccc3s2)cc1NC(=O)COc1ccccc1C
COc1ccccc1-c1c(C)nn2c(C)c(C(C)=O)cnc12
Cc1nc2c(-c3ccccc3)c(C)nn2c(C)c1CCC(=O)NCCc1ccccc1
Cc1cc(C)nc(NC(=O)Nc2ccccc2C(F)(F)F)n1
O=C(/C=C/c1ccccc1)N1CCN(Cc2cc(=O)n3nc(-c4ccccc4F)sc3n2)CC1
CCCCCn1c(=O)[nH]c2cc(C(=O)Nc3ccc(F)cc3)ccc2c1=O
COc1ccc(S(=O)(=O)NCc2cccn2Cc2cccc(C)c2)cc1Cl
Cc1cccc(OCCSc2nc3ccccc3n2CC(=O)N2CCCCC2)c1C
CN(C)C1=C2C=CC=CC2/C(=C2/C=Cc3ccccc32)C=C1 (stereo unspecified)
